About 2,000 (0.59%) of roughly 340,000 compounds were called active. For the sample, actives were picked, then their nearest neighbours and some compounds at random. Values without a mark were called inactive. Rule as the data show it: active = activation mostly above about 9.5% (no sharp cut-off); inactive = mostly below about 7.6%.
Biological target: 5-hydroxytryptamine receptor 5A (Homo sapiens) (UniProt P47898)
Assay: activation of human 5-HT5A receptor – cell-based, luminescence, full-deck HTS, counter-screen for OPRM1-OPRD1 heterodimer agonist project, primary screen (AID 504692);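 also: 0% = cells with vehicle only and 100% = reference agonist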
Details: HTR5A agonist assay, at 9.3 µM, active compounds read high

Sequence of 5-hydroxytryptamine receptor 5A (Homo sapiens) (P47898 whole entry, looked up): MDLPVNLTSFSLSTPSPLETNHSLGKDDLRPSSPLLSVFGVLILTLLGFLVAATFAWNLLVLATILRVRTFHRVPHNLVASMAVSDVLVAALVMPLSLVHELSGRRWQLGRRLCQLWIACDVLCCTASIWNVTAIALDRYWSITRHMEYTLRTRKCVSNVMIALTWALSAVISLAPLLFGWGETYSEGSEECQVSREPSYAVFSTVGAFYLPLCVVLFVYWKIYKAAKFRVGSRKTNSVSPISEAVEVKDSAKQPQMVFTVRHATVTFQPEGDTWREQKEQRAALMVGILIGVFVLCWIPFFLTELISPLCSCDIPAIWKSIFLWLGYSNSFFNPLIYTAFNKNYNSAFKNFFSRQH

Row | SMILES | activation
1 | O=c1cc(CO)oc(C(Nc2cccc([N+](=O)[O-])c2)c2ccccn2)c1O (stereo unspecified) | 0.87%
2 | CCCCOc1ccc(NC(=O)CSCC(=O)OCC)cc1 | -1.74%
3 | Cc1nn(Cc2ccc(Cl)cc2)c(Cl)c1/C=N/NC(=O)c1cccnc1 | 4.12%
4 | COc1ccc2[nH]cc(CCN3C(=O)c4ccc(C(=O)O)cc4C3=O)c2c1 | 27% (active)
5 | CCCCCc1ccc(-c2ccc(C(=O)O)cc2)nc1 | 4.14%
6 | Fc1ccccc1-c1cc2cc3c(cc2cn1)OCO3 | 7.94%
7 | Cc1ccc(S(=O)(=O)N(Cc2cccc([N+](=O)[O-])c2)C(=O)N2CCN(C)CC2)cc1 | 0.8%
8 | CCNS(=O)(=O)c1ccc(NC(=O)Nc2cccc(C(F)(F)F)c2)cc1 | 12.8% (active)
9 | O=C(COc1ccc(Cl)cc1[N+](=O)[O-])N1CCCCC1 | -1.55%
10 | CCOC(=O)COn1c(=O)c(-c2ccc(OCC)cc2)[n+]([O-])c2ccccc21 | -0.87%
11 | C=CCSc1nnc2c(n1)-c1cccc3cccc-2c13 | -0.69%
12 | COc1ccc(C(=O)NC(C)c2nccs2)cc1OC1CCN(C(C)C)CC1 (stereo unspecified) | 0.03%
13 | CCc1ccc(OCC(=O)OC(C)C(=O)NC2CC2)cc1 (stereo unspecified) | 1.16%
14 | CCOc1ccc(S(=O)(=O)NCCCn2ccnc2)cc1NC(C)=O | 2.78%
15 | COc1ccc(-c2ocnc2C(=O)Nc2ccc3c(c2)CCC3)cc1 | 16.5% (active)
16 | O=C(c1cccnc1)N(c1cc2sc(=O)oc2c2ccccc12)S(=O)(=O)c1ccccc1 | 16.1% (active)
17 | COc1ccc(S(=O)(=O)NCc2ccc(C(=O)N(C)Cc3ccco3)cc2)cc1 | 6.7%
18 | CCOc1ccc2[nH]c(=O)c(CN(CCCO)C(C)=O)cc2c1 | 4.2%
19 | O=C(CN(C(=O)c1csnn1)c1cccc(F)c1)NCc1ccc(F)cc1 | -2.96%

Row | SMILES | activation
20 | Cc1cnc(C(=O)N2CCCC(N3CCN(c4ccccc4F)CC3)C2)cn1 (stereo unspecified) | 5.27%
21 | CN(Cc1ccccc1F)C(=O)C(Cc1ccccc1)NC(=O)c1ccccc1 (stereo unspecified) | -1.74%
22 | O=C(CCl)NNc1cccc(Cl)n1 | -8.59%
23 | CCC(C)[C@@H](C(=O)N1CCNCC1)n1cc(CCCCN)nn1 (stereo partly specified) | -1.58%
24 | O=C(CNCc1cccs1)Nc1cc(S(=O)(=O)N2CCCC2)ccc1Cl | -2.05%
25 | COc1ccc(C(=O)C2CCCN(C(=O)c3ccc(OC)o3)C2)c(C)c1 (stereo unspecified) | -0.4%
26 | Cc1ccc(C2=N/C(=C\c3ccc(OS(=O)(=O)c4ccc(C)cc4)cc3)C(=O)O2)cc1 | 0.86%
27 | O=C(Nc1ccc2oc(-c3ccccc3F)nc2c1)c1ccco1 | 0.88%
28 | CCOC(=O)CC1=CC(=O)Nc2ccccc2N1 | 6.62%
29 | Cc1nc(S(=O)(=O)c2ccc(Br)cc2)nc2c1CCC2 | 3.89%
30 | NC(=O)N1CCCC1C(=O)Nc1ccc(Cl)c(Cl)c1 (stereo unspecified) | 1.66%
31 | CC1(C)C(C=C(Cl)Cl)C1C(=O)N(Cc1ccc(Cl)cc1)C1CCS(=O)(=O)C1 (stereo unspecified) | 0.53%
32 | O=C(NCCCN1CCCC1=O)c1ccc(S(=O)(=O)Nc2ccccc2)cc1 | -1.42%
33 | CCOC(=O)C1=C(CC)Nc2ccccc2N=C1N | 2.67%
34 | CN(C)CCCNC(=S)N1CCC(c2nc3ccccc3[nH]2)CC1 | 11.5% (active)
35 | CC(C)OC(=O)c1c(NC(=O)c2ccco2)sc2c1CCCC2 | 14.5% (active)
36 | Cc1ccc(CN2CCN(Cc3cn(C)nc3-c3ccccc3)CC2CCO)o1 (stereo unspecified) | -1.42%
37 | O=C1COc2ccc(C(=O)COC(=O)C3CC(O)CN3S(=O)(=O)c3ccc(Cl)cc3)cc2N1 (stereo unspecified) | 2.08%
38 | CC(=O)Nc1ccc(S(=O)(=O)NC2Cc3ccccc3C2)cc1 | 4.91%

Row | SMILES | activation
39 | Cc1cccc(N2Cc3ccccc3C2=NC(=O)c2ccc(Cl)nc2)c1 | 2.14%
40 | CC(C)(C)NS(=O)(=O)CC12CCC(CC1=O)C2(C)C (stereo unspecified) | 3.18%
41 | COc1ccccc1C(=O)NCCC(=O)NC(C)CCc1ccccc1 (stereo unspecified) | 5.98%
42 | Cc1c(C(=O)N2CCCc3ccccc32)oc2ccccc12 | 5.91%
43 | CCN1CCN(C(=O)C2CCN(S(=O)(=O)c3cc(Cl)ccc3Cl)CC2)CC1 | 1.91%
44 | Cc1ccc2sc(N(CCN(C)C)C(=O)/C=C/c3cccs3)nc2c1C | 6.97%
45 | CC(C)(C)OC(=O)CNC(=O)c1[nH]cnc1C(=O)N[C@@H](Cc1ccccc1)C(=O)OCc1ccccc1 | 9.43%
46 | Cc1cc(C)c(C)c(S(=O)(=O)Nc2cccnc2)c1C | 13.8% (active)
47 | N#Cc1c(C(F)(F)F)cc(-c2ccc(Cl)cc2)nc1SCC(=O)O | -1.06%
48 | O=C(CSc1ccccc1)Nc1cccc(S(=O)(=O)N2CCCCC2)c1 | -8.72%
49 | NC(N)=NCCCc1cn(CC(=O)N2CCNCC2)nn1 | 12.4% (active)
50 | O=C(CCC(=O)c1cccs1)Nc1nc2ccccc2s1 | 6.03%
51 | O=C1CC(Cc2ccc(Cl)cc2)C(=O)N1c1cc(Cl)ccn1 (stereo unspecified) | 5.44%
52 | COc1ccc(OC)c(C2C3=C(N=c4s/c(=C\c5cccc(O)c5)c(=O)n42)c2ccccc2CC3)c1 (stereo unspecified) | 13.5% (active)
53 | COc1ccc(S(=O)(=O)Nc2cccnc2)c(Cl)c1Cl | -1.41%
54 | COC(=O)c1cc(C)sc1NC(=O)CC1Nc2ccccc2NC1=O (stereo unspecified) | 2.14%
55 | Cc1cc(S(=O)(=O)NC2CCCCC2)ccc1OCC(=O)NCc1cccnc1 | 7.03%
56 | O=C(CCc1nnc(Cc2ccc3c(c2)OCO3)o1)NCCc1ccccc1Cl | 10.7% (active)

From PubChem BioAssay AID504692 (The Scripps Research Institute Molecular Screening Center, 2011)
